Measurements reported in PubChem BioAssay (Tox21).
Values joined by “and” are separate entries in the source; they are usually repeats but may differ in a detail not shown here. Equal entries are not always repeated. Inconclusive results are not listed. A structure can be active in one record and inactive in another. Active and inactive are the calls of the source. Unless noted, calls follow the shape of the dose curve; as a rule, active = well fitted curve in the direction sought with a large enough effect in the repeat runs; inconclusive = weak or mixed curves; inactive = no such curve, though single readings can be large; an effect the other way counts as inactive or inconclusive.

Assays:
[1] = qHTS assay to identify small molecule antagonists of the sonic hedgehog signaling (Shh) pathway (AID 1259369; calls by dose curve; also: nearly all actives have a fitted effect of over 45% in size; also: potency is read from the fitted curve at half-maximal effect)
Method in brief: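 NIH/3T3-derived 3T3Gli1-Luc cells with stably integrated Gli1-Luc reporter were preincubated 4hr at 37 C, then given compounds in DMSO plus Shh conditioned medium and incubated 24hr. Firefly luciferase luminescence read after 30min reagent at room temperature.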

[2] = qHTS assay to identify small molecule agonists of the androgen receptor (AR) signaling pathway in the presence of an antagonist - cell viability counter screen (AID 1259379); also: nearly all actives have a fitted effect of over 25% in size; also: potency is read from the fitted curve at half-maximal effect;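 as to activity change, negative = cytotoxicity: MDA-kb2 human breast cancer cells carrying an MMTV luciferase reporter; series mostly up to about 92 µM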
Method in brief: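 MDA-kb2 human breast carcinoma cells (stable MMTV-luciferase, AR/GR responsive) were seeded 3,000 cells/well, pre-incubated 5 hr at 37C without CO2, then given 3.0uM nilutamide and compounds at 15 concentrations for 16 hr. Viability was read by CellTiter-Fluor fluorescence.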

[3] = qHTS assay to identify small molecule agonists of the estrogen receptor beta (ER-beta) signaling pathway - cell viability counter screen (AID 1259380); also: nearly all actives have a fitted effect of over 30% in size; also: potency is read from the fitted curve at half-maximal effect
Method in brief: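 ER-beta-UAS-bla HEK293T cells in medium with 2% charcoal-stripped FBS were preincubated 6 hr at 37C, dosed with compound in DMSO for 16 hr, then after the bla read, CellTiter-Glo was added for 30 min at room temperature; luminescence recorded.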

[4] = qHTS assay to identify small molecule antagonists of the estrogen receptor beta (ER-beta) signaling pathway - cell viability counter screen (AID 1259382); also: nearly all actives have a fitted effect of over 55% in size; also: potency is read from the fitted curve at half-maximal effect;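 as to activity change, negative = cytotoxicity: HEK293T cells carrying ER-beta-UAS-bla reporter stimulated with estradiol; series mostly up to about 92 µM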
Method in brief: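 ER-beta-UAS-bla HEK293T cells (2,000/well, 2% charcoal-stripped FBS) were pre-incubated 6 hr at 37C, then given compound plus 1nM final 17-beta-estradiol for 16 hr. Viability was read in the same wells by CellTiter-Glo luminescence after 30 min at room temperature.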

[5] = qHTS assay to identify small molecule agonists or antagonists of the thyroid stimulating hormone receptor (TSHR) signaling pathway - wild type cell line counter screen (AID 1259384; calls by dose curve; also: potency is read from the fitted curve at half-maximal effect)
Method in brief: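 Wild-type HEK293 cells were plated 18 h at 37 C/5% CO2, pin-dosed with compound plus Ro20-1724 medium, held 30 min at room temperature, then given cAMP-d2 and anti-cAMP-cryptate; fluorescence was read after 1 h. Fifteen concentrations, triplicate.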

[6] = target: Thyrotropin receptor (Homo sapiens) (UniProt P16473); experiment: qHTS assay to identify small molecule antagonists of the thyroid stimulating hormone receptor (TSHR) signaling pathway (AID 1259385; calls by dose curve; also: nearly all actives have a fitted effect of over 20% in size; also: potency is read from the fitted curve at half-maximal effect)
Thyrotropin receptor (Homo sapiens), sequence (P16473 whole entry, looked up): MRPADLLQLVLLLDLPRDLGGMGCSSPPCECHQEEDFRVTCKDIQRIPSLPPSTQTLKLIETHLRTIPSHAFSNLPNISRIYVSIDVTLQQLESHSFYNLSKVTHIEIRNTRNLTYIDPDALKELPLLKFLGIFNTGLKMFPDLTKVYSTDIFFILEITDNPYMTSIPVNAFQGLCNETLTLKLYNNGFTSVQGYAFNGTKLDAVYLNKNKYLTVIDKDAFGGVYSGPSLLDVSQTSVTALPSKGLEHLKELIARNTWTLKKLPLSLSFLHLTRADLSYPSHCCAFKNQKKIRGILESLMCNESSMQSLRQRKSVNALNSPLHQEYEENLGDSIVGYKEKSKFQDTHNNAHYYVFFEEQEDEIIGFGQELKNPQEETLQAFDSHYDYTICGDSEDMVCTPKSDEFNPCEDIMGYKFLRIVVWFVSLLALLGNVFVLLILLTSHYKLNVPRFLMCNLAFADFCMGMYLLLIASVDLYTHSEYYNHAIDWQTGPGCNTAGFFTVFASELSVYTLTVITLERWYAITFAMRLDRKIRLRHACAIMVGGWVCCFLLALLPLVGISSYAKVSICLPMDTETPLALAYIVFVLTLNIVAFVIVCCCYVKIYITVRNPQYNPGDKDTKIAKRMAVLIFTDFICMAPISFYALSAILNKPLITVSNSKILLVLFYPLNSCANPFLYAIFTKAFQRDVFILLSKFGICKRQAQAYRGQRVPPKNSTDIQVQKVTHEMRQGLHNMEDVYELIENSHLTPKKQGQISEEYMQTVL
Method in brief: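 TSHR-HEK293 cells were plated and held 18 h at 37C/5% CO2, then given compound plus Ro20-1724 and stimulated with TSH at 1.5 ng/mL final. After 30 min at room temperature, cAMP was detected with cAMP-d2/anti-cAMP-cryptate (1 h) by fluorescence.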

[7] = qHTS assay to identify small molecule agonists of the estrogen receptor alpha (ER-alpha) signaling pathway in the presence of an antagonist - cell viability counter screen (AID 1259386);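 also: cells exposed to compounds for 22 h at 37 °C before the viability read; nearly all actives have a fitted effect of over 30% in size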; also: potency is read from the fitted curve at half-maximal effect; as to activity change, negative = cytotoxicity: series mostly up to about 92 µM
Method in brief: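 VM7Luc4E2 cells (endogenous full-length ER-alpha, 4×ERE-luciferase) were held 5 days in phenol red-free medium with 10% charcoal-stripped FBS, plated, then given 10.0nM ICI-182,780 and compounds at 15 concentrations for 22hr at 37C; viability read by CellTiter-Fluor fluorescence.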

[8] = target: Progesterone receptor (Homo sapiens) (UniProt P06401); experiment: qHTS assay to identify small molecule agonists of the progesterone receptor (PR) signaling pathway (AID 1346784; calls by dose curve; also: nearly all actives have a fitted effect of over 30% in size; also: potency is read from the fitted curve at half-maximal effect)
Progesterone receptor (Homo sapiens), sequence (P06401 whole entry, looked up): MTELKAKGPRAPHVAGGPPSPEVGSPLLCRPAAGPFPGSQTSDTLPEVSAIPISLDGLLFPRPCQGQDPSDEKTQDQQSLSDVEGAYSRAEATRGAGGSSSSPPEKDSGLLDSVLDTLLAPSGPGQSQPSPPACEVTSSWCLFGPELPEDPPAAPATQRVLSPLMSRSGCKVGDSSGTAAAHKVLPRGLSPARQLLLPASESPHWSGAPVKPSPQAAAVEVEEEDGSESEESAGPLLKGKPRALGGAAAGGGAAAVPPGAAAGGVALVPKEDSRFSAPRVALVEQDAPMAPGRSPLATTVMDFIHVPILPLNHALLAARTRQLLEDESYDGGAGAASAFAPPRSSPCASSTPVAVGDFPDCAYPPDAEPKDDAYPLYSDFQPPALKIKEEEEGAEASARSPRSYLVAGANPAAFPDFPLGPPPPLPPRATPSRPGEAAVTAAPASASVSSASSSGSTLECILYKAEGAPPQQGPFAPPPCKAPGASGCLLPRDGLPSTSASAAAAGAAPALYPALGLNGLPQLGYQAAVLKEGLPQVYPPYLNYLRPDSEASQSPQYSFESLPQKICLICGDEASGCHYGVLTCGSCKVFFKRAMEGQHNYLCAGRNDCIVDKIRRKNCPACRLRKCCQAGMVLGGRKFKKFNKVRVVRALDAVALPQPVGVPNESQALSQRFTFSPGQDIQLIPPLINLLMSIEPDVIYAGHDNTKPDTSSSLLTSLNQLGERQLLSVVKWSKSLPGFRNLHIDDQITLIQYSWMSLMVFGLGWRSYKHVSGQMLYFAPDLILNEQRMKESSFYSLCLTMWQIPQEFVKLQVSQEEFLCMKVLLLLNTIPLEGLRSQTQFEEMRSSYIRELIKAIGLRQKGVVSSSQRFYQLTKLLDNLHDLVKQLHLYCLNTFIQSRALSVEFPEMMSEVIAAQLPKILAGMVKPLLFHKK
Method in brief: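 Cells (PR-UAS-bla HEK 293T, GripTite) were plated in assay medium containing 2% charcoal-stripped FBS and incubated 6 hr. Test compounds in DMSO were added for 16 hr at 37C. FRET substrate was then loaded for 2 hr at room temperature before fluorescence reading.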

[9] = target: Progesterone receptor (Homo sapiens) (UniProt P06401); experiment: qHTS assay to identify small molecule antagonists of the progesterone receptor (PR) signaling pathway (AID 1346795; active = well fitted inhibition curve with a large enough effect in the signal ratio in the repeat runs, not every such curve was filed as active; the % refers to the signal ratio; also: potency is read from the fitted curve at half-maximal effect)
Method in brief: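 Antagonist mode: compounds tested against 1 nM (final) promegestone stimulation in HEK293T cells expressing PR-UAS-bla reporter, 16 hr at 37C, 5% CO2; beta-lactamase activity detected via B/G FRET substrate after 2 hr at room temperature.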

[10] = qHTS assay to identify small molecule antagonists of the progesterone receptor (PR) signaling pathway - cell viability counter screen (AID 1346798); also: nearly all actives have a fitted effect of over 50% in size; also: potency is read from the fitted curve at half-maximal effect; as to activity change, negative = cytotoxicity: series mostly up to about 92 µM
Method in brief: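 Counter screen for cytotoxicity: viability of PR-UAS-bla HEK293T cells was measured with CellTiter-Glo luminescence following 16 hr compound exposure in the presence of R5020.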

[11] = qHTS assay to identify small molecule agonists of the progesterone receptor (PR) signaling pathway - cell viability counter screen (AID 1346799; calls by dose curve; also: nearly all actives have a fitted effect of over 45% in size; also: potency is read from the fitted curve at half-maximal effect)
Method in brief: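 Cells (PR-UAS-bla HEK293T) are plated at 3,000/well in 2% charcoal-stripped FBS medium, rested 6 hr, dosed and incubated 16 hr at 37C. CellTiter-Glo is then added and luminescence measured after 30 min at room temperature.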

[12] = qHTS assay to identify small molecule antagonists of the TGF-beta/Smad signaling pathway - cell viability counter screen (AID 1346824); also: nearly all actives have a fitted effect of over 50% in size; also: potency is read from the fitted curve at half-maximal effect
Method in brief: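 SBE-bla HEK 293T cells were plated overnight at 37 C, then given compounds in DMSO plus TGF-beta1 (added as 0.25 ng/mL solution) for 5 hr. After the bla read, CellTiter-Glo was added to the same wells and luminescence read after 30 min at room temperature.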

[13] = qHTS assay to identify small molecule agonists of the TGF-beta/Smad signaling pathway - cell viability counter screen (AID 1346829); also: nearly all actives have a fitted effect of over 45% in size; also: potency is read from the fitted curve at half-maximal effect; as to activity change, negative = cytotoxicity: top concentration of the series differs between compounds
Method in brief: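 Compound-treated SBE-bla HEK 293T cells (5 hr, 37 C) were assessed for viability with CellTiter-Glo in parallel with the reporter read.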

[14] = qHTS assay to identify small molecule agonists of the TGF-beta/Smad signaling pathway (AID 1346859; active = well fitted activation curve with a large enough effect in the signal ratio in the repeat runs, not every such curve was filed as active; the % refers to the signal ratio; also: series mostly up to about 77 µM)
Method in brief: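 Reporter line: HEK 293T with stably integrated SBE-controlled beta-lactamase. Compound exposure lasts 5 hr at 37 C and 5% CO2; substrate loading follows for 2 hr at room temperature, with emission read at 460 and 530 nm.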

[15] = target: Thyrotropin-releasing hormone receptor (Homo sapiens) (UniProt P34981); experiment: qHTS assay to identify small molecule antagonists of the thyrotropin-releasing hormone receptor (TRHR) signaling pathway (AID 1346877; active = well fitted inhibition curve with a large enough effect in the repeat runs, not every such curve was filed as active; also: potency is read from the fitted curve at half-maximal effect)
Thyrotropin-releasing hormone receptor (Homo sapiens), sequence (P34981 whole entry, looked up): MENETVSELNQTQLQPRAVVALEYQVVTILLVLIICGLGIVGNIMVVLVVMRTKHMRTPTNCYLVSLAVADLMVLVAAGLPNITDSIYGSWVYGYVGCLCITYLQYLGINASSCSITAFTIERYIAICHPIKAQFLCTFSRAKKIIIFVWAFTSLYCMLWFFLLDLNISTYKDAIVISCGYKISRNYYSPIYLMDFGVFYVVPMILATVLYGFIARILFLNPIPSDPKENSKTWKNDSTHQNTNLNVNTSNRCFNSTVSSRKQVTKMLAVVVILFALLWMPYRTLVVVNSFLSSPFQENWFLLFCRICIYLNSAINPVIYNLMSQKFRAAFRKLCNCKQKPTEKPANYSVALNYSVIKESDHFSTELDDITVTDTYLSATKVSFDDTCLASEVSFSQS
Method in brief: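 TRHR-expressing HEK293 cells were seeded, cultured 18 h at 37 °C, then loaded with calcium dye for 2 h. Compounds were pre-incubated 5 min at room temperature before 1 nM TRH (final) was added, and kinetic fluorescence was recorded for 3 min.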

[16] = target: Thyrotropin-releasing hormone receptor (Homo sapiens) (UniProt P34981); experiment: qHTS assay to identify small molecule agonists of the thyrotropin-releasing hormone receptor (TRHR) signaling pathway (AID 1346891; calls by dose curve; also: potency is read from the fitted curve at half-maximal effect; as to activation: series mostly up to about 58 µM)
Method in brief: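 Cells: TRHR-Hek293, seeded and incubated 18 h. Dye loading: 2 h at 37 °C. Compound added from DMSO stock by pin tool. Read-out: kinetic calcium fluorescence over 3 min.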

[17] = target: Estrogen receptor (Homo sapiens) (UniProt P03372); experiment: qHTS assay to identify small molecule agonists of the estrogen receptor alpha (ER-alpha) signaling pathway in the presence of an antagonist (AID 1259383; calls by dose curve; also: top concentration of the series differs between compounds; nearly all actives have a fitted effect of over 15% in size)
Estrogen receptor (Homo sapiens), sequence (P03372 whole entry, looked up): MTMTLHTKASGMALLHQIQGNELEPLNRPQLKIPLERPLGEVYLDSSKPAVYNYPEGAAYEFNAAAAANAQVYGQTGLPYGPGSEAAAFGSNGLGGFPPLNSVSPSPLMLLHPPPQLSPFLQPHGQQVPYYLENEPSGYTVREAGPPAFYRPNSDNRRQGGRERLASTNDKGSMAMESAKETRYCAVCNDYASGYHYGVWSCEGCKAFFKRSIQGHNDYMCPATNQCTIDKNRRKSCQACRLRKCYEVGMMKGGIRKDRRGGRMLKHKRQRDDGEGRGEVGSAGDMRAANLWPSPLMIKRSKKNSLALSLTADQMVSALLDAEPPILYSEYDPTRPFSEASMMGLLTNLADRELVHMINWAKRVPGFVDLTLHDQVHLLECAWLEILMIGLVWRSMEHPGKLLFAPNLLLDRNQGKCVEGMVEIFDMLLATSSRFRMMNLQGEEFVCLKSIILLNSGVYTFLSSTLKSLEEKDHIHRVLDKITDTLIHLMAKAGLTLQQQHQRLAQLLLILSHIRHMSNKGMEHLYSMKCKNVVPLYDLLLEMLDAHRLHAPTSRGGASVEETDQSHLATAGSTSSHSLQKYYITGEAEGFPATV
Method in brief: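 VM7Luc4E2 cells (endogenous full-length ER-alpha, 4×ERE-luciferase) were precultured 5 days in phenol red-free medium with 10% charcoal-stripped FBS, given 10.0nM ICI-182,780 (final), then treated with compounds at 15 concentrations for 22hr at 37C; luminescence read with ONE-Glo.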
% is scaled to controls: 0 for no effect and ±100 for the full control effect.

CCCN
inactive: Potency [1] | Potency [2] | Potency [3] | Potency [4] | Potency [5] | Potency [6] | Potency [7] | Potency [8] | Potency [9] | Potency [10] | Potency [11] | Potency [12] | Potency [13] | outcome [14]

CCn1cc[n+](C)c1 (tested in a mixture with another compound)
inactive: Potency [1] | Potency [2] | Potency [3] | Potency [4] | Potency [7] | Potency [8] | Potency [9] | Potency [11] | Potency [12] | Potency [13] | outcome [14]

Nc1nc(N)c(N)c(N)n1
inactive: Potency [1] | Potency [2] | Potency [3] | Potency [4] | Potency [7] | Potency [9] | Potency [10] | Potency [12] | Potency [13] | Potency [15]
active: Potency [8] 7740 nM | Potency [16] 39100 nM

Clc1ccc(C(c2ccc(Cl)cc2)C(Cl)Cl)cc1
active: Potency [1] 34400 nM | Potency [3] 54.5 µM | Potency [6] 62.1 µM and 61.1 µM | Potency [9] 7820 nM
inactive: Potency [2] | Potency [17] | Potency [5] | Potency [7] | Potency [8] | Potency [10] | Potency [12] | outcome [14]

CC(=O)[O-].CC(=O)[O-].CC(=O)[O-].[Sb+3]
inactive: activity change, negative = inhibition [1] 2.99% [at 3.27 µM] | activity change, negative = cytotoxicity [2] 3.2% [at 3.27 µM] | activity change, negative = cytotoxicity [3] 2.42% [at 3.32 µM] | activity change, negative = cytotoxicity [4] -1.85% [at 3.27 µM] | activity change, negative = cytotoxicity [7] -1.24% [at 3.27 µM] | activation [8] 3.93% [at 3.27 µM] | activity change, negative = inhibition [9] -5.92% [at 3.27 µM] | activity change, negative = cytotoxicity [10] 10.2% [at 3.27 µM] | activity change, negative = cytotoxicity [11] 7.1% [at 3.27 µM] | viability change, negative = cytotoxic [12] -1.18% [at 2.72 µM] | activity change, negative = cytotoxicity [13] 2.52% [at 2.72 µM]

CN(C)CCc1c[nH]c2ccccc12
inactive: Potency [1] | Potency [2] | Potency [3] | Potency [5] | Potency [6] | Potency [7] | Potency [8] | Potency [12] | outcome [14] | Potency [15]

CN1C(=O)[C@@H](NC(=O)c2cc3ccccc3[nH]2)N=C(c2ccccc2)c2ccccc21
inactive: Potency [1] | Potency [2] | Potency [3] | Potency [4] | Potency [5] | Potency [6] | Potency [7] | Potency [8] | Potency [9] | Potency [10] | Potency [11] | Potency [12] | outcome [14] | Potency [15] | Potency [16]

O=C(O)[C@H](O)[C@@H](O)C(=O)O
inactive: Potency [1] | Potency [2] | Potency [3] | Potency [17] | Potency [7] | Potency [8] | Potency [9] | Potency [10] | Potency [11] | Potency [12] | Potency [13] | outcome [14] | Potency [15] | Potency [16]

C[C@]12C/C(=C/O)C(=O)C[C@@H]1CC[C@@H]1[C@@H]2CC[C@@]2(C)[C@H]1CC[C@]2(C)O
active: Potency [1] 15500 nM | Potency [3] 49 µM and 26.6 µM | Potency [4] 49000 nM | Potency [10] 69200 nM | Potency [11] 77700 nM
inactive: Potency [5] | Potency [7] | Potency [12] | Potency [13] | Potency [15] | Potency [16]
61.7 µM (active) and inactive: Potency [2]

CC(Cc1ccc(O)cc1)NCC(O)c1cc(O)cc(O)c1 (stereo not given)
active: Potency [5] 668 nM
inactive: Potency [1] | Potency [2] | Potency [3] | Potency [4] | Potency [17] | Potency [6] | Potency [7] | Potency [8] | Potency [9] | Potency [10] | Potency [11] | Potency [12] | Potency [13] | Potency [15]

[F][Sn]([c]1ccccc1)([c]1ccccc1)[c]1ccccc1
inactive: Potency [17] | Potency [5]
active: Potency [1] 48.6 nM | Potency [2] 4.33 µM | Potency [3] 1.22 µM | Potency [4] 1220 nM | Potency [10] 1370 nM | Potency [11] 1540 nM | Potency [12] 1380 nM | Potency [13] 1230 nM | Potency [15] 3380 nM

CC(=O)[O][Sn]([c]1ccccc1)([c]1ccccc1)[c]1ccccc1
active: Potency [1] 54.5 nM | Potency [2] 0.77 µM | Potency [3] 0.137 µM | Potency [6] 19.3 µM | Potency [7] 8630 nM | Potency [9] 48.6 nM | Potency [10] 273 nM | Potency [11] 433 nM | Potency [12] 1950 nM | Potency [13] 1740 nM | Potency [15] 2690 nM | Potency [16] 4900 nM
inactive: Potency [17] | Potency [5] | Potency [8]

c1csc(-c2ccc(-c3cccs3)s2)c1
inactive: Potency [1] | Potency [2] | Potency [3] | Potency [4] | Potency [5] | Potency [6] | Potency [8] | Potency [10] | Potency [11] | Potency [12] | Potency [13] | Potency [15] | Potency [16]

[C-]1=CC=CC1.[Cl][Zr+2][Cl].c1cc[cH-]c1
inactive: Potency [1] | Potency [2] | Potency [3] | Potency [4] | Potency [7] | Potency [9] | Potency [10] | Potency [11] | Potency [12] | outcome [14]

CCOC(=O)CCN(SN(C)C(=O)Oc1cccc2c1OC(C)(C)C2)C(C)C
inactive: Potency [2] | Potency [3] | Potency [4] | Potency [17] | Potency [5] | Potency [6] | Potency [8] | Potency [9] | Potency [10] | Potency [11] | Potency [12] | Potency [13] | outcome [14]
active: Potency [1] 54500 nM

[Cl-].[Cl-].[Sn+2]
inactive: Potency [1] | Potency [2] | Potency [3] | Potency [4] | Potency [7] | Potency [8] | Potency [9] | Potency [10] | Potency [11] | Potency [12] | outcome [14]
